High-throughput results (PubChem BioAssay)
PNC assembly inh = perinucleolar compartment assembly inhibition. PC3M PTB-GFP, PNC prevalence imaging, 16 h; active compounds read low. activity change (PNC), negative = inhibition, % at 10 µM. 140,000 tested, 3.1% active. AID 2417;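 active = readout at or below -70, meaning at least 70% loss of cells showing the perinucleolar compartment, a nuclear body marking cancer cells; inconclusive = readout between -30 and a set limit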;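 also: plate controls were DMSO wells for no effect and camptothecin positive control wells for full effect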
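Compounds are pinned in duplicate onto adhered PC3M cells stably expressing GFP-tagged PTB and incubated 16 h at 37 C. Cells are then fixed, nuclei stained with Hoechst, and PNC-positive cells counted.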
ALDH1A1 inh = inhibitors of human aldehyde dehydrogenase 1A1; Potency, µM (doses to about 75.3 µM), without a hit: top-dose activity, negative = inhibition, usual class: inhibitors; Purified ALDH1A1, NADH fluorescence, propionaldehyde substrate; P00352; AID 1030; 220,000 tested, 7.3% active;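 also: potency is read from the fitted curve at half-maximal effect; plate controls were no enzyme wells and a reference inhibitor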
Target sequence (P00352 whole entry, looked up): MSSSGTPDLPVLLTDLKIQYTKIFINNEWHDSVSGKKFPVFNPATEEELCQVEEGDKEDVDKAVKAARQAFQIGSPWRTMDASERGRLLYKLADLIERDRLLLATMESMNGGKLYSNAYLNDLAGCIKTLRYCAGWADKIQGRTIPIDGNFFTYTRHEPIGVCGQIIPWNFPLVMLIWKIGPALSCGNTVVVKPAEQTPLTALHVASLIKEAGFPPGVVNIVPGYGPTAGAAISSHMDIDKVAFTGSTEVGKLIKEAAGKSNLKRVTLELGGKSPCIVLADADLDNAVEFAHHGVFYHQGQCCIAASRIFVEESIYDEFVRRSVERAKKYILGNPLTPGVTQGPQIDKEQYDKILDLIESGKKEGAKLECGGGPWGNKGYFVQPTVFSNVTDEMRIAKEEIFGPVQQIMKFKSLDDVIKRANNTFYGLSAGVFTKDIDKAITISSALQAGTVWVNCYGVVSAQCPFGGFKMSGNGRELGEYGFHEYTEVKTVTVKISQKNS
HPGD block = HPGD (human) dehydrogenase inhibition. P15428. AID 894. purified HPGD, NADH fluorescence kinetic, PGE2 substrate. Potency, µM, without a hit: at the highest dose activity change, negative = inhibition, hits mostly inhibitors. 150,000 tested, 4.3% active; also: potency is read from the fitted curve at half-maximal effect
Target sequence (P15428 whole entry, looked up): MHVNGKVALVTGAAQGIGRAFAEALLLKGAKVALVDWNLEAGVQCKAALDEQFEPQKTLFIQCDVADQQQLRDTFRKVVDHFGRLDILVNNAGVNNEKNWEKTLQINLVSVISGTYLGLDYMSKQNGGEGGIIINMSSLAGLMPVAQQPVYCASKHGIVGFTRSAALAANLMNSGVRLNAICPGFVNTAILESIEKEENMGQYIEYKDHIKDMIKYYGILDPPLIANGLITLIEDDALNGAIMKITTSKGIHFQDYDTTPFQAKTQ
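NADH formation kinetics: reaction with 30 uM PGE2 and 1 mM NAD+ (final), 20 nM enzyme, Tris-HCl pH 8 with Tween 20, after 15 min compound preincubation at room temperature. Fluorescence change, last versus first of five reads.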
Lamin A splicing = changes lamin A minigene splicing in HeLa cells; HeLa LMNA splicing GFP/RFP minigene ratio, 48 h; Potency, µM (top dose mostly 46.1 µM), for inactives: at the top dose ratio change, negative = inhibition, actives largely listed as inhibitors; 200,000 tested, 0.01% active; active = well fitted inhibition curve with a large enough effect in the signal ratio, with a control signal flat, not every such curve was filed as active; inconclusive = small, poorly fitted or top-dose-only effect, or effect the other way, or a change in a side signal; the % refers to the signal ratio; also: potency is read from the fitted curve at half-maximal effect
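S3 HeLa stable clones carrying a lamin A-EGFP splicing minigene plus DsRed2 were seeded at 600 cells/well in Opti-MEM with 2% FBS, pin-dosed and incubated 48 h at 37°C. Acumen cytometry (488 nm) gave the GFP/RFP total-intensity ratio.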
KinaseGlo FLuc = blocks Kinase-Glo luciferase, a counter-screen artifact; Q27757; Potency, µM (series often up to 38.3 µM), inactives show top-dose activity change, negative = inhibition, usual class: inhibitors; Kinase-Glo luciferase, ATP luminescence, 8 min; AID 1379; 200,000 tested, 0.28% active; active = well fitted inhibition curve with a large enough effect; inconclusive = small, poorly fitted or top-dose-only effect; also: potency is read from the fitted curve at half-maximal effect; nearly all actives have a fitted effect of over 60% in size
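Light output from Kinase-Glo luciferase with luciferin and 10 uM ATP in 50 mM imidazole pH 7.2, KCl, MgCl2, Tween 20, BSA; compound pin-delivered, 8-min ambient incubation, then luminescence read.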
An asterisk follows results filed as active; ? = inconclusive; . = no result given; [ ] = another dose, or the depositor's remark. Compounds with a hit are over-represented: about 10% of the library has one in this group of screens. Unless noted, calls follow the shape of the dose curve; as a rule, active = well fitted inhibition curve with a large enough effect (not every such curve was filed as active); inconclusive = small, poorly fitted or top-dose-only effect, or another doubt; inactive = no such curve, though single readings can be large or run the other way. Unless noted, % is scaled to controls: 0 for no effect and ±100 for the full control effect.

SMILES	PNC assembly inh	ALDH1A1 inh	HPGD block	Lamin A splicing	KinaseGlo FLuc
Cn1c(=O)c2c(nc(SCC(=O)c3ccccc3F)n2C)n(C)c1=O	.	17.8µM*	.	.	-0.9%
Nc1ccc(C(=O)O)cc1	.	4.1%	-11.7%	-2.5%	1.3%
Cc1ccc(S(=O)(=O)NCC2CCC(C(=O)NCc3cccs3)CC2)cc1 (stereo not given)	.	0.794µM*	.	.	0.0%
[O-][N+](CCO)(CCO)c1ncnc2nc[nH]c12	.	3.5%[13.5 µM]	-10.8%	.	-5.8%[7.66 µM]
O=C(O)CSc1nnc(-c2ccccc2)o1	10.0	-4.2%	-2.9%	7.5%	-8.1%
O=C(CSC1=NCCS1)Nc1ccc(S(=O)(=O)NC2CCCCC2)cc1	-1.2	?	15.8µM*	-7.0%	-2.1%
Cc1cnc(CNc2ccnc(-c3cccnc3)n2)cn1	.	-5.4%	.	-5.6%	.
O=C(NCC(O)COc1ccc([N+](=O)[O-])cc1)Nc1ccccc1 (stereo not given)	.	20µM*	.	.	.
Cc1cccc(/C=C/C(=O)c2ccc(NC3=NCCCS3)cc2)c1	32.9	-11.9%	-21.6%	?	0.3%
CC(CCC(=O)O)C1CCC2C3C(=O)CC4CC(=O)CC[C@@]4(C)C3CC(=O)[C@]12C (stereo not given in full)	.	-5.5%	-14.4%	.	-0.3%
COc1ccc(C2C(=O)N(C3CCC(C)CC3)CC(=O)N2C2CCCC2)cc1OC (stereo not given)	.	.	.	-8.6%[46 µM]	.
CCOc1ccccc1C(=O)N1CCC(n2nnc3cc(C)ccc32)CC1	21.3	-1.2%	.	-7.3%	.
C=C(C(=O)C(C)(C)O)C(O)c1ccc([N+](=O)[O-])cc1 (stereo not given)	.	?	25.1µM*	.	-1.6%
Cc1ccc(-n2c(C)cc(C(=S)N3CCOCC3)c2C)cc1C	39.1	28.2µM*	5.01µM*	2.0%	-0.4%
O=C(CSc1nnnn1-c1cccc2c1CCCC2)NC1CCCC1	?	?	?	9.8%	5.2%
CCc1ccccc1NC(=O)c1ccc(-n2c(C)ccc2C)cc1	?	-8.4%	15.8µM*	?	-1.4%
CN(C)c1ccc(-c2cncnc2-n2ccnc2)cc1	.	?	.	10.5%	.
CC(=O)c1c(C)[nH]c(C2=NNC(=NCc3ccccc3)SC2)c1C	.	28.2µM*	.	11.6%[46 µM]	1.7%
O=C(NCCCN1CCOCC1)c1cc(Cl)ccc1[N+](=O)[O-]	?	1.6%	-11.3%	-12.9%	-2.1%
NC(N)=Nc1nc(CSCC/C(N)=N\S(N)(=O)=O)cs1	.	-3.3%	-7.6%	.	-2.0%
COc1ccc(-n2c(=O)c(CCc3ccccc3)nc3cnc(N4CCOCC4)nc32)cc1	.	?	.	-7.6%	.
O=C(Cn1nc2c(cc1=O)CCCC2)Nc1ccccc1C(F)(F)F	.	.	.	-1.7%[46 µM]	.
O=C(O)CS(=O)CC(=O)NCc1cccc(C(F)(F)F)c1 (stereo not given)	.	1.7%	.	.	0.7%
O=C(NCCNc1ccc([N+](=O)[O-])cc1C(F)(F)F)c1ccccc1	?	10µM*	-26.4%	?	4.6%
C[C@H]1[C@H](C)CC[C@]2(C(=O)O)CC[C@]3(C)C(=CC[C@H]4[C@]3(C)C[C@@H](O)C3[C@](C)(CO)[C@H](O)[C@@H](O)C[C@]34C)[C@H]12 (stereo not given in full)	.	-10.2%[13.5 µM]	-2.8%	.	-6.2%[7.66 µM]
SMILES	PNC assembly inh	ALDH1A1 inh	HPGD block	Lamin A splicing	KinaseGlo FLuc
O=S(=O)(NCc1csc(-c2ccccc2)n1)c1ccc(Cl)s1	93.8	-2.9%	17.8µM*	0.9%	2.6%
CC(SCc1ccccc1)C(=O)NN=C1CCN(C)CC1 (stereo not given)	-2.3	1.26µM*	-15.2%	-6.8%	7.4%
CC(C)NC(=S)NNc1nc2ccccc2s1	.	0.562µM*	.	-3.4%[46 µM]	3.1%
O=C(CC1Sc2ccccc2NC1=O)Nc1cccc(-c2nnc3n2CCCCC3)c1 (stereo not given)	-12.8	-0.7%	31.6µM*	-0.2%	-5.6%
CCc1c(OC(C)=O)c2ccccc2n(C)c1=O	?	?	-23.7%	4.6%	-5.6%
CCN(CC)C(=O)c1sc(NC(=O)c2cccc([N+](=O)[O-])c2)c(C#N)c1C	21.5	-11.0%	7.08µM*	-10.6%	0.3%
COc1cccc2cc(-c3nc(-c4ccc(Cl)cc4)cs3)c(=O)oc12	.	.	.	9.7%[46 µM]	.
COc1ccc(NC(=O)/C(Cl)=C(/Cl)S(=O)(=O)Cc2ccccc2)cn1	-20.7	1.26µM*	-27.1%	?	-0.4%
CCCCn1c(CN2CCN(c3ccccc3)CC2)nc2c1c(=O)n(C)c(=O)n2C	14.4	?	-5.4%	?	-1.3%
O=C(CCNc1ccc(Cl)cc1)c1cccs1	?	3.16µM*	-11.4%	?	1.3%
CN(C)C(=O)N1CCN(C(=O)N2CCOCC2)CC1	-100.0*	-3.0%	-6.3%	-4.2%	-2.1%
Cc1c(C(=O)c2ccccc2)c2ccccn2c1CCc1ccccn1	.	11.2µM*	.	?	-1.2%
O=C(c1ccc(F)cc1)N1CCCCC(Sc2nnc3ccccn23)C1=O (stereo not given)	48.4	0.3%	-9.6%	8.6%	-3.2%
CCOC(=O)CN1C(=O)C(=O)c2cccc(C)c21	?	0.0251µM*	-14.7%	-15.4%	-1.5%
C[C@@]12CCC(O)C[C@H]1CCc1ccccc12 (stereo not given in full)	.	-1.9%	-5.8%	-10.0%	-0.6%
Cc1onc(-c2ccccc2)c1C(=O)NC(=S)Nc1sc2c(c1C#N)CCCC2	24.2	0.501µM*	?	-18.5%	1.2%
Cc1ccsc1/C=N/n1c(C2CCCCC2)n[nH]c1=S	-0.3	?	12.6µM*	-3.7%	0.0%
Brc1ccccc1-n1nnc(-c2cccnc2)n1	.	6.6%	.	.	.
Cn1cc(C(=O)CCl)c2ccccc21	.	0.0631µM*	.	?	0.7%
O=C1c2ccccc2NC(c2ccco2)N1O (stereo not given)	?	?	-17.0%	-1.4%	-0.7%
CCOC(=O)c1c(C)cc(O)c(C=O)c1O	.	-13.5%	-9.8%	.	-7.5%
O=[N+]([O-])c1cccc(C(=S)N2CCN(c3ccccc3F)CC2)c1	.	22.4µM*	.	?	-0.5%
CC(C)C(c1nnnn1Cc1ccc2c(c1)OCO2)N1CCN(C)CC1 (stereo not given)	-100.0*	-0.5%	-9.6%	-7.3%	0.2%
O=C(c1csnn1)N1CCC2(CC1)CN(c1ccncc1)C2	.	10.8%	-4.5%	.	-1.2%
O=C(Nc1ccccc1C(=O)OCc1cc(=O)n2c3c(sc2n1)CCCC3)c1ccc(F)cc1	.	.	.	11.5%[46 µM]	.
Nc1nc2c(c(=O)[nH]1)N=C(CNc1ccc(C(=O)NC(CCC(=O)O)C(=O)O)cc1)CN2 (stereo not given)	.	?	?	.	1.3%
Cc1cc(CN2CCCCC2)c(O)c(CN2CCCCC2)c1	.	0.0%[13.5 µM]	-9.5%	.	-7.1%[7.66 µM]
